Rows were chosen to be rich in hits. Some 4.9% of all compounds tested hit in one or more screens of this group.
Platelet DG rel: inhibitors of platelet dense granule secretion, primary screen, cell-based, MLPCN, human platelets; actives 0.22% (n = 300,000); inhibition, %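 (compounds screened at 7.5 µM in platelet-rich plasma)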; human platelet-rich plasma, SFLLRN dense granule ATP release, luminescence;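 active = mean replicate score, as percent of positive control, at or above 50; inconclusive = mean below 50 but at least one replicate at or above 50; inactive = mean and every replicate below 50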
dFosB act: activators of delta FosB homodimer, primary screen, biochemical, fluorescence polarization, TAMRA-CDK5 oligo, single point; Protein FosB (Mus musculus), P13346; actives 0.99% (n = 340,000); AID 493131, 2011; activation, % at 25 µM; purified delta FosB; percent of positive-control signal above neutral wells;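 active = mean activation above about 17%, with every replicate also reaching it, limit read from the data, passing the limit was not always enough; inconclusive = only one of the two conditions met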
HSF1 inh: HSF1 inhibitors in luciferase reporter cells, primary screen, cell-based, NIH3T3, luminescence | NIH3T3-HGL HSE-luciferase, MG132-induced, luminescence 8 h; active compounds read low | activity change, negative = inhibition, % at 7.5 µM (by protocol) | actives 0.77% (n = 300,000) | AID 2098, 2009;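 active = more than half of replicate wells show activity change below -50%, luminescence cut by over half; inconclusive = some wells, but at most half, below -50%; inactive = no replicate well below -50%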;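 also: luciferase reports HSF-1 transcriptional activity via heat shock element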
MPTP inh: mitochondrial permeability transition pore inhibitors, primary screen, biochemical, isolated mouse mitochondria, absorbance; Ca2+ swelling absorbance, 30 min; inhibition, % at 10 µM; actives 1.4% (n = 360,000); AID 602449, 2012;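 active = inhibition of 50% or more, scaled per plate between neutral and stimulator controls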
HSP90 inh: HSP90 inhibitors, primary screen, cell lysate, luminescence; Heat shock protein HSP 90 (rabbit reticulocyte lysate; luciferase refolding); Rabbit reticulocyte lysate, luciferase refolding luminescence, 3 h; inhibition, % at 5.6 µM; actives 0.91% (n = 290,000);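 active = inhibition above the screen-wide mean plus 3 SD, computed separately per campaign, cut at about 16% in these data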;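 also: inhibitors lower the luminescence because luciferase stays unfolded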
HSF-1 act: HSF-1 activators, primary screen, NIH3T3-HGL cells, MG132 stress, luminescence, single point. NIH3T3-HGL HSF-1 luciferase reporter, 8 h; 100% = twice DMSO control signal. activation, % at 9 µM. actives 1.7% (n = 300,000);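 active = mean replicate activation of at least 50% with a set share of replicates each reaching 50%; inconclusive = only one of those two conditions met; inactive = mean below 50% and too few replicates reaching it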
HSP90 inh confirm: HSP90 inhibitors, confirmation, cell lysate, luminescence; shares compounds with HSP90 inh; rabbit reticulocyte lysate, luciferase refolding luminescence, 3 h; inhibition, % at 5.9 µM; actives 64% (n = 2,300); AID 1846, 2009; in the data active = inhibition above about 18%
luciferase ctr: firefly luciferase inhibitors, HSP90 counter-screen, confirmation, artefact control for HSP90 inhibitor project, biochemical, luminescence, triplicate; shares compounds with HSP90 inh; purified native firefly luciferase; inhibition, % at 5.9 µM; actives 48% (n = 2,300); AID 1847, 2009;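 active = inhibition above the mean inhibition of all tested sample wells plus 3 SD, cut at about 10% in these data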
Target sequence (P08659 whole entry, looked up): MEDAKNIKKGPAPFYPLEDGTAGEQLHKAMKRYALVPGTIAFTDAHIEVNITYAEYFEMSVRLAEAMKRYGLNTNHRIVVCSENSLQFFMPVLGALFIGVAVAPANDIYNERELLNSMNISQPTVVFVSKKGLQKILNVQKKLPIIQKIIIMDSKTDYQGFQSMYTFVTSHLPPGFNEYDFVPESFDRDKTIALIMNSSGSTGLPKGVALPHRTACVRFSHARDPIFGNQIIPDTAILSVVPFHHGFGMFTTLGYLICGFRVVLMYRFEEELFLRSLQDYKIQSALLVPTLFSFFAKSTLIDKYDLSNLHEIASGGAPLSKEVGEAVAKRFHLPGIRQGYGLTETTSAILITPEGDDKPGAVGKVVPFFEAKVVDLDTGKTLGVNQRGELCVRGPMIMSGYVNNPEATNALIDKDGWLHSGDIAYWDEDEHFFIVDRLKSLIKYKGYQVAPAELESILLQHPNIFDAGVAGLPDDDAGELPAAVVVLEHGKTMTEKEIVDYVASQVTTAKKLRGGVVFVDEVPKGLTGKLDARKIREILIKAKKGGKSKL
Of the large screens only hits and unclear results are named; the others gave an inactive call (follow-up assays come after a bar, where shown).

Cc1cc(C)c2nc(N3CCC(C(=O)NCCCN4CC(C)CC(C)C4)CC3)sc2c1 (configuration not stated)	HSP90 inh 30.7 | HSP90 inh confirm 40.1 | luciferase ctr inactive
CC(=O)Nc1cc(C(=O)OCC(=O)c2ccccc2)ccc1C	HSP90 inh 24 | HSP90 inh confirm 60 | luciferase ctr inactive
NC(=O)/C=C\C(=O)Nc1cccc(C(F)(F)F)c1	none
CCc1ccc(NC(=O)C2CCN(c3ncnc4c3nc3n4CCCCC3)CC2)cc1	none
O=C(Nc1nc2ccccc2[nH]1)c1ccccc1	HSP90 inh 17 | HSP90 inh confirm 57 | luciferase ctr 39
CC(C)(C)c1ccc(C(=O)N/N=C/c2ccc(OCCCF)cc2)cc1	none
CCc1nnc(NC(=O)CSc2nc3c(cc2C#N)CCCC3)s1	HSP90 inh 25.2 | HSP90 inh confirm inactive | luciferase ctr inactive
COc1cc(N)c2ncccc2c1Br	none (no result: Platelet DG rel, HSF1 inh, HSP90 inh, HSF-1 act)
Cn1cc(CN2CCCC(C(=O)Nc3cccc(-c4cc5ccccc5[nH]4)c3)C2)cn1 (configuration not stated)	HSP90 inh 23 | HSP90 inh confirm inactive | luciferase ctr inactive
CCOc1ccc(C(=O)Nc2cc(C)on2)cc1	none
O=C(Nc1ccccc1)c1cn2ccccc2n1	HSP90 inh 37 | HSP90 inh confirm 59 | luciferase ctr 41
CCN(c1cccc(C)c1)S(=O)(=O)c1ccc(-n2cccn2)cc1	none
COc1ccc(CNC(=O)CSCc2ccccc2Cl)cc1	none
COc1ccc(NC(=O)c2cc(C3CCCCN3S(C)(=O)=O)on2)c(C)c1 (configuration not stated)	none (no result: Platelet DG rel, dFosB act, HSF1 inh, HSP90 inh, HSF-1 act)
COC(=O)c1ccccc1NC(=O)[C@@H]1CCC(=O)N1C1OC(=O)c2c1ccc(OC)c2OC (some centres not stated)	none
CN(C)c1ccc(-c2nc3ccccc3n2C)cc1	HSP90 inh 28.4 | HSP90 inh confirm 64.1 | luciferase ctr 53.1
CCC(=O)NC1=C(Cl)C(=O)C(NC(=O)CC)=C(Cl)C1=O	HSP90 inh 29.9 (no result: Platelet DG rel, HSF1 inh, HSF-1 act) | HSP90 inh confirm inactive | luciferase ctr 74.6
O=C(NNS(=O)(=O)c1ccc(F)cc1)C1CC(c2cccnc2)=NO1 (configuration not stated)	HSP90 inh 20.6 | HSP90 inh confirm inactive | luciferase ctr inactive
CC1CCN(C(=O)NC(=O)c2ccc(Cl)cc2)CC1	none
O=C(CNC(=O)OCc1ccccc1)NCC(=O)Oc1ccc([N+](=O)[O-])cc1	none (no result: Platelet DG rel, HSF1 inh, HSP90 inh, HSF-1 act)
NNc1nc(Nc2ccccc2)nc(N2CCCCC2)n1	none
CC1CCN(C2=NC(=O)/C(=C/c3ccccc3F)S2)CC1	HSF1 inh -68, HSP90 inh 23 | HSP90 inh confirm 35 | luciferase ctr 14
O=C(Nc1ccccc1O)c1cc2cc(Br)ccc2oc1=O	HSP90 inh 17.5 | HSP90 inh confirm inactive | luciferase ctr inactive
Cc1ccc(C(=O)Nc2ccc(N3CCOCC3)nc2N2CCOCC2)cc1	none
Cc1c(C#N)c2ccccc2n1CC(=O)NCc1ccccc1	none
Cc1csc(NC(=O)c2cn3ccccc3n2)n1	Platelet DG rel 57, HSP90 inh 54 | HSP90 inh confirm 70 | luciferase ctr 62
COc1ccc(O)c(C(=O)CC(=O)c2ccc(F)cc2)c1	HSP90 inh 21 | HSP90 inh confirm 21 | luciferase ctr inactive
CCC(CC)=NNc1cccc([N+](=O)[O-])c1	none
O=C1N=C(N2CCCC2)S/C1=C\C=C\c1ccccc1	HSF1 inh -76, HSP90 inh 36 | HSP90 inh confirm 56 | luciferase ctr 54
